Measurements taken from PubChem BioAssay.

Columns and labels:
[1] = tested on: Human papillomavirus type 1a protein E7 (residues 44-93); experiment: HPV1a E7 fragment binders on microarrays, primary screen, biochemical, small-molecule microarray, residues 44-93, 635 nm fluorescence (AID 1108); settings: small-molecule microarray binding, fluorescence 635 nm; higher = more signal;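 note: E7 fragment applied at 1 µg/mL in TBST for 1 h at 4 C; score combines spot fluorescence with its signal to noise ratio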
[2] = modulators of HCV replicon luciferase signal, primary screen, HCV replication inhibitor project, Huh7 cells, luciferase reporter (AID 1109); settings: 48 h, higher = more signal;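 note: huh7 hepatoma cells harbouring a luciferase neomycin HCV replicon reporter; luciferase luminescence as measure of HCV replicon replication; test concentration not given here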
[3] = biological target: Left-right determination factor 2 (Homo sapiens) (UniProt O00292); experiment: LEFTY2 binders on small-molecule microarrays, primary screen, biochemical, small-molecule microarray, 635 nm fluorescence scan (AID 1110); settings: LEFTY2 binding, higher = more signal
[4] = biological target: Calmodulin-1 (Homo sapiens) (UniProt P0DP23); experiment: CALM1 binders on microarrays, EGTA buffer, profiling panel, biochemical, small-molecule microarray, Cy5-labelled CALM1 (AID 1111); settings: Cy5-CALM1 binding fluorescence, higher = more signal;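 note: labelled calmodulin applied in Tris saline Tween buffer holding calcium plus EGTA and DTT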
[5] = biological target: Calmodulin-1 (Homo sapiens) (UniProt P0DP23); experiment: calcium-bound CALM1 binders on microarrays, profiling panel, artefact control for SMM control-protein annotation, biochemical, small-molecule microarray, Cy5-labelled CALM1, plus calcium (AID 1112); settings: Cy5-CALM1 binding fluorescence, higher = more signal;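 note: score merges spot fluorescence with signal to noise from triplicate slides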
[6] = small-molecule microarray binders of probe aWnt5a, primary screen, biochemical, biotinylated probe, 635/667 nm fluorescence (AID 1113); settings: higher = more signal;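 note: score merges 667 nm fluorescence intensity with signal-to-noise per printed feature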
[7] = small-molecule microarray binders of probe aShh, primary screen, biochemical, biotinylated probe, 635/667 nm fluorescence (AID 1114); settings: higher = more signal;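 note: probe is biotin-labelled aShh protein from a stem cell growth factor screen; measures binding of labelled protein to compounds printed on the slide; score merges feature fluorescence at 667 nm with signal-to-noise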
[8] = small-molecule microarray binders of probe aNog, primary screen, biochemical, biotinylated probe, 635/667 nm fluorescence (AID 1115); settings: higher = more signal;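 note: probe is biotinylated aNog protein used at 0.15 µg/mL for 1 h at 4 C; z-score combines 667 nm fluorescence of each spot with its signal to noise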
[9] = biological target: Torsin-1A-interacting protein 1 (Homo sapiens) (UniProt Q5JTV8); experiment: LAP1 binders from COS7 cell lysate, primary screen, small-molecule microarray, 635/667 nm fluorescence (AID 1116); settings: COS7-hLAP1 lysate binding, 635 nm fluorescence, higher = more signal
[10] = biological target: Alpha-bungarotoxin (Bungarus multicinctus) (UniProt P60615); experiment: alpha-bungarotoxin binders on microarray, profiling panel, artefact control for SMM control protein annotation, biochemical, small-molecule microarray, Alexa647 label, 635/667 nm fluorescence (AID 1117); settings: alpha-BTX-A647 binding fluorescence, higher = more signal
Sequence of Alpha-bungarotoxin (Bungarus multicinctus) (P60615 whole entry, looked up): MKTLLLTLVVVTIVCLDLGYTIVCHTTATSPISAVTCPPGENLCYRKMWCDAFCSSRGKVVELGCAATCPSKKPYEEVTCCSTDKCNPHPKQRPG

Sequence of Torsin-1A-interacting protein 1 (Homo sapiens) (Q5JTV8 whole entry, looked up): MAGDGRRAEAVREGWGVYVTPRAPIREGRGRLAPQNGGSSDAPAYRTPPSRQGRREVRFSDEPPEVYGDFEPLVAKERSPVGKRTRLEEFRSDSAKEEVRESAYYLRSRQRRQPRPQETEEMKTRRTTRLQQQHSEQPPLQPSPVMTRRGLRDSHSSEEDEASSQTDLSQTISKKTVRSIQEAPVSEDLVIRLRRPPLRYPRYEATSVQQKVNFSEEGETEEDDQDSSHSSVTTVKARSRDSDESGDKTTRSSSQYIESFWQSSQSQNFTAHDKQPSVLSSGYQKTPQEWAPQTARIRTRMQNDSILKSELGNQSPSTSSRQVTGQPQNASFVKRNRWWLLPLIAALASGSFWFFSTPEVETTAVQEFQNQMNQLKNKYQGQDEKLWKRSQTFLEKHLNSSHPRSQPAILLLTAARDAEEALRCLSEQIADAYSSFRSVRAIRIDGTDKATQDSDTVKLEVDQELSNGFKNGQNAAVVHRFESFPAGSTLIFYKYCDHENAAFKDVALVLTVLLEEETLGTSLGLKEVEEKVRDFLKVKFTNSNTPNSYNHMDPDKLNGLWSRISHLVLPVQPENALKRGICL
Sequence of Left-right determination factor 2 (Homo sapiens) (O00292 whole entry, looked up): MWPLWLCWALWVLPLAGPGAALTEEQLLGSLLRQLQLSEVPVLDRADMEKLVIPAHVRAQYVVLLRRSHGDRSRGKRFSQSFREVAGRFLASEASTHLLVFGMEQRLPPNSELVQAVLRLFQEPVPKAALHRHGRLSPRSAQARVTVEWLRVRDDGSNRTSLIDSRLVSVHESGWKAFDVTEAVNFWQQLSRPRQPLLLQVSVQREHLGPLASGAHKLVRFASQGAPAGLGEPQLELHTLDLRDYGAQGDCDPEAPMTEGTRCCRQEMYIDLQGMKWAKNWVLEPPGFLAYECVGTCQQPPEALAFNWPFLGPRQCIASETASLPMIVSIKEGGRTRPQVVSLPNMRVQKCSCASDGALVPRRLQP

Row | SMILES | composite z-score [1] | z-score [2] | composite z-score [3] | composite z-score [4] | composite z-score [5] | composite z-score [6] | composite z-score [7] | composite z-score [8] | composite z-score [9] | composite z-score [10]
1 | CCCC[C@@H]1C[C@H]1[C@@H](NC(=O)c1cccs1)c1ccccc1C(F)(F)F | 1.39 | 0.758 | -0.363 | 1.72 | 0.763 | -0.001 | 0.663 | 1.52 | 0.582 | 0.881
2 | O=C1O[C@H](c2ccccc2)[C@H](c2ccccc2)N2[C@H]1[C@@H](C(=O)O)[C@]1(C(=O)Nc3ccc(C#CCCO)cc31)[C@H]2c1ccccc1OCCO | 1.24 | -0.488 | -0.587 | 0.4 | 0.0772 | -0.139 | 0.0141 | -0.539 | 0.182 | 0.649
3 | CCOC(=O)C[C@H]1[C@H](OC(=O)c2ccc(C(=O)c3ccccc3)cc2)[C@@H](NC(=O)c2ccc3ccccc3n2)c2cc(OCCCO)ccc2N1C(=O)Cc1ccc(OC)cc1 | 0.947 | 0.361 | 0.471 | 1.08 | 0.0823 | -0.202 | 0.0115 | -0.259 | -0.0179 | -0.0434
4 | C=CCNC(=O)[C@@H]1[C@H]2C(=O)O[C@H](c3ccccc3)[C@H](c3ccccc3)N2[C@H](c2ccccc2OCCO)[C@@]12C(=O)Nc1ccc(C#CCCO)cc12 | -0.489 | -0.364 | 1.2 | 0.142 | -0.0836 | -0.147 | -0.273 | -0.0965 | 0.544 | 0.0913
5 | CCCNC(=O)[C@@]1(C)c2ccccc2C(=O)N(c2ccc(C)cn2)[C@H]1c1ccc(CO)cc1 | -0.846 | 0.155 | 0.384 | -0.474 | -0.524 | -0.124 | -0.291 | 0.0373 | 0.311 | -0.163
6 | CC(C)c1ccc(NN2C(C(O)c3ccc(C#N)cc3)C=CC3C(=O)N(c4ccccc4)C(=O)C32)cc1 (stereo not given) | 1.44 | -0.882 | -0.109 | 2.28 | 1.01 | -0.0405 | 0.19 | 1.97 | 1.35 | 1.85
7 | O=C1CS(=O)(=O)C(c2cccc([N+](=O)[O-])c2)N1c1ccccc1 (stereo not given) | -0.611 | -0.376 | 0.432 | 0.0568 | -0.177 | 0.157 | 0.122 | -0.217 | 1.49 | 1.98
8 | COc1ccc(CCNC(=O)[C@@H]2c3ccccc3C(=O)N(C3CCCCC3)[C@H]2c2ccc(CO)cc2)cc1 | 1.48 | -1.82 | -0.306 | 0.112 | -0.184 | -0.0403 | 0.0098 | -0.402 | -0.17 | 0.371
9 | CCCC=C(CCC)[C@@H](NS(=O)(=O)CC12CCC(CC1=O)C2(C)C)c1ccc(C(=O)OC)cc1 (stereo not given in full) | 1.33 | -0.197 | 0.306 | -0.057 | -0.654 | -0.165 | -0.373 | -0.289 | 0.159 | -0.362
10 | CC(C)C(CO)N1C(=O)[C@@H]2C3C(=O)OCCC/C=C\[C@H]3OC23C=CCN(c2ccc4ccccc4c2)C(=O)[C@@H]13 (stereo not given in full) | -0.812 | -1.23 | -1.43 | -0.14 | -0.132 | -0.0405 | -0.0822 | 0.117 | -0.427 | -0.287
11 | COC(=O)c1c(CC[C@@H](CO)NC(=O)N2CCC[C@H]2Cn2cc(C3(O)CCCCC3)nn2)oc(C(C)=O)c1C(=O)OC | 1.33 | -0.172 | 0.562 | 0.624 | -0.712 | -0.275 | -0.0709 | 0.189 | 0.416 | 0.966
12 | C=CC[C@]1(C(=O)N2CCOCC2)COC(c2ccc(OCCCO)cc2)=N1 | 1.53 | -0.164 | -0.233 | 1.64 | -0.497 | -0.0236 | 0.381 | 1.11 | 1.98 | 2.21
13 | COC(=O)C/C=C/C[C@]1(O)C(=O)N(C)c2ccccc21 | 0.0938 | 0.027 | 0.704 | -1.34 | -0.895 | -0.122 | -0.243 | -0.252 | 0.194 | 0.766
14 | CCCC=C(CCC)[C@@H](NC(=O)c1cccs1)c1ccc(C(=O)OC)cc1 | 0.805 | -0.122 | 0.698 | 0.318 | -0.276 | 1.34 | 2.03 | 2.91 | 0.406 | 0.159
15 | O=C1N(Cc2ccccc2)c2ccccc2C[C@]12N=C(c1ccc(OCCCO)cc1)O[C@@H]2c1ccccc1 | 0.732 | -3.02 | 0.133 | 0.51 | -0.249 | -0.0179 | -0.332 | -0.356 | -0.0883 | 0.743
16 | CC(C)[Si](C#C[Si](C(C)C)(C(C)C)C(C)C)(O[C@H](c1ccccc1)c1cn(Cc2ccccc2)nn1)C(C)C | 1.06 | -0.0298 | 0.637 | 0.192 | -0.774 | -0.0794 | -0.0769 | 0.256 | 0.352 | 0.717
17 | CC(c1ccccc1)C(O)C1C=CC2C(=O)N(C)C(=O)C2N1Nc1ccccc1 (stereo not given) | 1.23 | -0.684 | -0.541 | 2 | 0.735 | 0.157 | 0.208 | 0.462 | 0.694 | 2.06
18 | CC(=O)NCCCC[C@@H]1NC(=O)[C@@H]2C[C@H](C(=O)NCCCCCN)[C@H](c3cccc(OCCO)c3)N2C1=O | 0.794 | -0.0844 | 0.736 | 1.09 | 0.634 | 0.0546 | 0.663 | 0.489 | 1.03 | 1.16
19 | COCCOC(=O)N1C(=O)[C@@]2(c3cc(C#CCC(C(=O)OC)C(=O)OC)ccc31)[C@H](c1ccc(OCCO)cc1)N1[C@H](c3ccccc3)[C@H](c3ccccc3)OC(=O)[C@H]1[C@@H]2C(=O)N1CCc2cc(OC)c(OC)cc2C1 | 1.42 | -0.919 | 0.52 | 1.01 | 0.182 | -0.072 | 0.123 | 0.353 | 1.05 | 1.68
20 | COc1ccc([Si](C)(C)[C@@H]2[C@@H](CC(=O)N3Cc4ccccc4C[C@H]3CO)O[C@]3(C(=O)N(Cc4ccc(N5C(=O)c6cccc7cccc5c67)cc4)c4ccccc43)[C@H]2C)cc1 | 1.35 | -3.96 | 0.987 | 0.318 | -0.512 | -0.0585 | 0.0952 | 0.251 | 1.04 | 0.964
21 | C=CCNC(=O)[C@@H]1[C@H]2C(=O)O[C@H](c3ccccc3)[C@H](c3ccccc3)N2[C@H](c2ccccc2OCCO)[C@@]12C(=O)Nc1ccc(C#CCC(C(=O)OC)C(=O)OC)cc12 | 0.562 | -3.28 | -0.034 | 0.138 | -0.147 | -0.0258 | -0.147 | -0.303 | 0.458 | 0.894
22 | COC(=O)C1=CC(CCCO)=CC(c2cccs2)N(Cc2cccc(OC(F)(F)F)c2)C=C1C(=O)OC (stereo not given) | 0.91 | -1.88 | 0.151 | 2.05 | 0.804 | -0.0194 | 0.0121 | 0.145 | 2.41 | 1.02
23 | C#Cc1cc2ccccc2oc1=O | -0.455 | -3.88 | -2.19 | -1.07 | -0.451 | -0.187 | 0.541 | -0.396 | -0.402 | -1.65
24 | CCCCNC(=O)c1ccc(C#CC(C)(C)C)c(OC(C)=O)c1 | 0.845 | -0.196 | 0.806 | 0.0614 | -0.526 | -0.159 | -0.117 | -0.256 | 0.5 | 0.608
25 | C=C(/C(=C/C[C@H](OC(C)=O)c1ccc(CO)o1)c1cnc2ccccc2c1)C(C)C | 1.43 | -2.23 | 0.552 | 1.4 | -0.24 | -0.0643 | 0.149 | 0.33 | 1.07 | 2.15
